Structures are written as SMILES. Screen size: about 360,000 compounds; about 11,000 (3.1%) were called active. Not shown: some 4% with an inconclusive outcome. What follows is part of a selection rich in actives, with near analogues and random picks from the rest. A number with no mark means an inactive call. Calls follow the shape of the dose curve; as a rule, active = well fitted inhibition curve with a large enough effect; inconclusive = small, poorly fitted or top-dose-only effect; inactive = no such curve, though single readings can be large or run the other way.

The values that follow come from PubChem BioAssay AID485364 (National Center for Advancing Translational Sciences (NCATS), 2010).
% is scaled to controls: 0 for no effect and ±100 for the full control effect; potency is read from the fitted curve at half-maximal effect.

For this assay, the target named is Schistosoma mansoni thioredoxin glutathione reductase (TGR) (UniProt Q962Y6). The experiment in a line: qHTS Assay for the Inhibitors of Schistosoma Mansoni Peroxiredoxins. Also: nearly all actives have a fitted effect of over 60% in size. The conditions noted are these: purified TGR, DTNB reduction, TNB absorbance 405 nm; series mostly up to 114 µM; activity change, negative = inhibition: at the top concentration. A digest of the protocol:
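Kinetic colorimetric format: TGR-catalysed, NADPH-driven DTNB reduction monitored via TNB absorbance. Enzyme dispensed at 20 nM; compound exposure 15 min at room temperature before reaction start.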
In general terms: Quantitative high-throughput screening tests each substance at several concentrations.
For the compound `COc1cccc(N2CCN(S(=O)(=O)c3ccc4c(c3)CCCN4C(C)=O)CC2)c1`, the “activity change, negative = inhibition” value is -11.5%.
Take `O=C(Nc1nnc(C2CC(=O)N(c3ccc(Cl)cc3)C2)s1)c1ccco1` (configuration not stated): the “activity change, negative = inhibition” value is 2.36%.
As to `Cc1ccc(S(=O)(=O)c2cn(Cc3ccccc3)c3cc(N4CCCC4)c(F)cc3c2=O)c(C)c1`, the “activity change, negative = inhibition” value is 7.14%.
As to `COc1cc(C(=O)N2CCN(C(=O)COc3cccc(C)c3)CC2)cc(OC)c1OC`, the “activity change, negative = inhibition” value is 4.7%.
On the same count and under the same terms, to `Cc1nnc(SCC(=O)NCc2ccccc2Cl)c2nn(-c3ccccc3)c(C)c12` belongs -12.2%; to `CC1CCN(S(=O)(=O)c2ccc3c(ccn3CCC(=O)NCc3ccc(N(C)C)cc3)c2)CC1`, 5.15%.
As for `Cc1ccc(NC(=O)c2cc(S(=O)(=O)NCCC3=CCCCC3)ccc2F)cc1C`, the “activity change, negative = inhibition” value was 0.318%.
Regarding `CCOc1ccc(OCC)c(NC(=O)c2cc(C)nc3c2c(C)nn3-c2cccc(Cl)c2C)c1`, the “activity change, negative = inhibition” value is 4.25%.
Still for that read-out and setting: for `O=C(/C=C/c1ccccc1)N1CCN(Cc2cc(=O)n3nc(-c4ccccc4F)sc3n2)CC1` the value was -0.0658%; for `CCOc1ccc(CCNC(=O)c2cc3c(=O)n(C)c4ccccc4c3n2C)cc1`, -0.834%; for `Cn1c(C(=O)N2CCC(C(N)=O)CC2)cc2c(=O)n(C)c3ccccc3c21`, -27.2%.
Take `Cc1ccc2c(c1)=C/C(=C\c1c(O)[nH]c(=O)[nH]c1=O)C(=O)N=2`: the Potency was 14.1 µM (active).
`O=C(c1ccc2c(c1)N(Cc1ccc(Cl)cc1)C(=O)c1ccccc1S2(=O)=O)N1CCCCC1`: the “activity change, negative = inhibition” value was -0.822%.
The same measure, in the same setting: to `CCOc1ccc(C(=O)/C=C/c2cn(CC(O)CN3CCCCCC3)c3ccccc23)cc1` (configuration not stated) belongs 1.21%; to `Cc1ccc(Cn2c(CNC(=O)Cc3cccc(C)c3)nc3cccnc32)cc1`, -0.581%; to `Cn1nccc1C(=O)NC1CCCc2c1cnn2-c1ccccc1F` (configuration not stated), -27.8%.
Regarding `COc1ccc(C(=O)NC2CCCc3c2cnn3-c2cccc(C)c2C)c(OC)n1` (configuration not stated), the “activity change, negative = inhibition” value was 2.99%.
As for `Cc1ccc(N=C2NC(=O)/C(=C/C=C/c3ccco3)S2)cc1C`, the Potency is 44.7 µM (active).
In the case of `COCCCn1c(CCC(=O)O)ccc1-c1ccc(F)cc1`, the Potency was 44.7 µM (active).
Take `Clc1ccc2c(c1)C1=C(C(c3ccncc3)O2)C(c2ccc(Br)cc2)n2ncnc2N1` (configuration not stated): the “activity change, negative = inhibition” value is 5.87%.
Take `Cc1cccc(OCCSc2nc3ccccc3n2CC(=O)N2CCCCC2)c1C`: the “activity change, negative = inhibition” value was -10.3%.
On the same count and under the same terms, for `COC(=O)C1=C(c2ccc(F)cc2OCc2ccccc2)C[C@@H]2CC[C@H]1N2C(=O)NCc1ccc(OC)c(OC)c1` the value was -1.65%.
In the case of `C=CCn1c(=S)[nH]c2scc(-c3ccco3)c2c1=O`, the Potency was 8.91 µM (active).
Take `COc1ccc(CCN=C2SCC(=O)N2Cc2ccccc2)cc1OC`: the “activity change, negative = inhibition” value was 4.58%.
Regarding `CCCOc1ccc(C2c3c(-c4ccccc4O)n[nH]c3C(=O)N2Cc2cccnc2)cc1` (configuration not stated), the “activity change, negative = inhibition” value was -17.8%.
Consider `Cc1ccc(N(Cc2cc(=O)[nH]c3ccccc23)C(=O)CCl)cc1`, for which the Potency was 3.16 µM (active).
In the case of `CC(=O)Nc1ccc(NS(=O)(=O)c2ccc3c(c2)NC(=O)CC(=O)N3)cc1`, the “activity change, negative = inhibition” value was 4.91%.
The same measure, in the same setting: for `CC(=O)Nc1ccc(S(=O)(=O)NC2(C(F)(F)F)C(=O)Nc3c2c(=O)[nH]c(=O)n3Cc2ccccc2)cc1` (configuration not stated) the value was -3.62%; for `CCOC(=O)c1cc(-c2ccc(OC)c(S(=O)(=O)Nc3ccc(OC)cc3OC)c2)on1`, -0.0619%; for `CCOC(=O)c1ccc(NC(=O)Cn2c(=O)cc(C)c3c(C)nn(-c4cccc(F)c4)c32)cc1`, 17.8%.
As for `O=C(COC(=O)Cn1cnc2ccccc2c1=O)NCc1ccccc1Cl`, the “activity change, negative = inhibition” value is 2.84%.
Consider `COCc1cc(C(C)=O)ccc1OC`, for which the “activity change, negative = inhibition” value is -22.1%.
Consider `CN(CCOc1ccccc1)C(=O)c1cc(-c2ccco2)nc2ccccc12`, for which the Potency is 3.16 µM (active).
For `O=C(CSc1nc2ccc(Nc3nc(N4CCOCC4)nc(N4CCOCC4)n3)cc2s1)NCc1ccco1`, the “activity change, negative = inhibition” value was -26.5%.
Turning to `CCCCN(CC)C(=O)c1ccc2c(c1)OCO2`, the “activity change, negative = inhibition” value is 24.1%.
Same read-out and setting: for `O=C(NCC1CCCO1)/C(=C\c1ccco1)NC(=O)c1ccccc1` (configuration not stated) the value was -35.4%; for `Cc1ccc(C2CCN(C(=O)c3cnn(-c4ccccc4Cl)c3C3CCN(C(=O)OC(C)(C)C)CC3)C2)cc1` (configuration not stated), -6.14%.
Take `CCCNC(=O)C1CCN(c2nc3ccc(C)cc3[nH]2)CC1`: the “activity change, negative = inhibition” value is 13.9%.
Still for that read-out and setting: for `CCC(C)c1ccc2oc(-c3ccc(NC(=O)c4cc5ccccc5o4)cc3)nc2c1` (configuration not stated) the value was 0.847%; for `Cc1nc(N2CCOCC2)c2c(C(=O)NCc3cccc(Cl)c3)c(C)oc2n1`, 4.57%; for `CCc1ccc(NC(=O)NC(C)c2ccc3c(c2)OCO3)cc1` (configuration not stated), -3.56%.
For the compound `Cc1cc(C)c2c(=O)[nH]c(SCC(=O)Nc3ccc(Br)cc3)nc2n1`, the “activity change, negative = inhibition” value was -17.4%.
In the case of `COc1ccc(-c2noc(CSc3nc(C)cc(=O)[nH]3)n2)cc1OC`, the “activity change, negative = inhibition” value is -0.744%.
As to `O=S(=O)(Nc1ccc2nc(-c3cccc(Cl)c3)oc2c1)c1ccccc1`, the “activity change, negative = inhibition” value is -2.42%.
As to `O=C(CSc1nnc(-c2cccnc2)n1Cc1ccco1)c1ccc(Cl)c(Cl)c1`, the Potency is 22.4 µM (active).
For the compound `O=C(CNS(=O)(=O)c1cccs1)N1CCN(c2ccccc2Cl)CC1`, the “activity change, negative = inhibition” value was -8.44%.
With `CCN(CC)c1ccc(NC(=O)CN2CCN(CC(=O)Nc3ccc(Cl)cc3)CC2)cc1`, the “activity change, negative = inhibition” value is 0.407%.
Take `Cc1nnc(SCc2cc(=O)c3cc(F)ccc3[nH]2)n1C`: the “activity change, negative = inhibition” value is 1.82%.
Turning to `COc1ccccc1C(=O)NN1C(=O)C2C3C=CC(O3)C2C1=O` (configuration not stated), the Potency is 17.8 µM (active).
Turning to `CSc1nc(-c2ccco2)nn1C(=O)c1ccccc1Cl`, the Potency was 7.08 µM (active).
In the case of `Cc1cccc2c(=O)cc(CSc3ccccc3NC(=O)C(C)C)[nH]c12`, the “activity change, negative = inhibition” value is 4.74%.
`COC(=O)c1cccc(N(C(=O)c2ccco2)C(C(=O)NC2CCCC2)c2ccco2)c1` (configuration not stated): the Potency was 44.7 µM (active).
As to `O=C(CSc1ncc(CO)n1Cc1ccc(Cl)cc1)NCc1ccc(F)cc1`, the “activity change, negative = inhibition” value is -2.38%.
On to `CC(C)C12CN3CC(C(C)C)(CN(C1)C3c1ccc(OCc3ccccc3)cc1)C2=O` (configuration not stated), for which the “activity change, negative = inhibition” value was 1.3%.
Consider `C=CCn1c(SCC(=O)NCc2ccccc2)nnc1-c1cc(Br)ccc1O`, for which the “activity change, negative = inhibition” value was -22.8%.
For `COc1ccc(C)cc1Nc1nc2ccccc2c2nnc(C)n12`, the “activity change, negative = inhibition” value was 1.72%.
In the case of `COc1ccc(/C=C/c2noc(-c3ccccc3O)n2)cc1OC`, the “activity change, negative = inhibition” value is 8.66%.
As for `COc1ccc2c(c1OC)C(=O)OC2c1c(O)nc(SC)n(-c2ccccc2)c1=O` (configuration not stated), the Potency is 7.94 µM (active).
On to `CCCCNC(=O)c1ccc2c(c1)NC(=O)C(C(C)C)N2` (configuration not stated), for which the “activity change, negative = inhibition” value is -8.77%.
The same measure, in the same setting: for `Cc1cccc(C(=O)Nc2ccc(C(=O)N/N=C/c3cccc(C)n3)cc2)c1` the value was -5.22%; for `C=CCn1c(SCC(=O)Nc2ccc(NC(C)=O)cc2)nc2sc(C)c(C)c2c1=O`, -18%.
As for `COc1ccc(CN(C)C(=O)Cc2c[nH]c3ccccc23)c(OC)c1OC`, the “activity change, negative = inhibition” value was -1.7%.
